# Source: PubChem BioAssay (Tox21)
# Inconclusive results are not listed. A call without a number means that no potency is given here. Some compounds were tested as several samples or in several runs, with calls that do not always agree. Activity calls are given as the source filed them. Unless noted, calls come from the whole dose curve.
# Tests used:
# [1] = Nuclear factor erythroid 2-related factor 2/antioxidant responsive element (Nrf2/ARE) small molecule agonists: qHTS cell viability counter screen in human keratinocytes (AID 1919968; active = well fitted curve in the direction sought with a large enough effect in the repeat runs; an effect the other way counts as inactive or inconclusive; note: nearly all actives have a fitted effect of over 55% in size)
# Method in brief: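 Cytotoxicity was multiplexed with the Nrf2/ARE luciferase assay in the same wells. Stably transfected HaCaT keratinocytes were treated with test compounds for 23 h at 37 C. Cell viability was then measured by CellTiter-Fluor fluorescence.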
# [2] = Nuclear factor erythroid 2-related factor 2/antioxidant responsive element (Nrf2/ARE) small molecule agonists: luciferase reporter gene qHTS assay in human keratinocytes (AID 1919969); note: nearly all actives have a fitted effect of over 35% in size; note: potency is the fitted concentration of half-maximal effect
# [3] = biological target: Gonadotropin-releasing hormone receptor (Homo sapiens) (UniProt P30968); test: Human gonadotropin-releasing hormone receptor (GnRHR) small molecule agonists, calcium flux assay in GnRHR-HEK293 cells (AID 1920063); note: nearly all actives have a fitted effect of over 35% in size
# Method in brief: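 Agonist activity was measured as intracellular calcium flux in HEK293 cells engineered to stably express human GnRHR. After dye loading for 1 hour at 37 C, compounds in DMSO were added and fluorescence was followed for 3 minutes.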
# [4] = biological target: KiSS-1 receptor (Homo sapiens) (UniProt Q969F8); test: Human kisspeptin (KISS1R) small molecule agonists, calcium flux assay in KISS1R-HEK293 cells (AID 1920064; active = well fitted curve in the direction sought with a large enough effect in the repeat runs; an effect the other way counts as inactive or inconclusive)
# Method in brief: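 Agonist activity is monitored as intracellular calcium rise in engineered HEK293 cells carrying human KISS1R. Cells are dye-loaded for 1 h at 37 C before compound addition, and fluorescence is recorded for 3 min.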
# [5] = G protein-coupled receptor (GPCR) small molecule agonists, calcium flux assay: HEK293 wild type cell line counter screen (AID 1920065)
# Method in brief: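 Seed cells, incubate 18 h (37 C, 5% CO2); add calcium dye, 1 h at 37 C; pin-transfer compounds, ATP control or DMSO; read fluorescence 480/540 nm each second for 3 min.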
# [6] = p53 small molecule agonists, cell-based qHTS assay with human liver microsomes (AID 1963577);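 note: p53 response element beta-lactamase reporter cells with liver microsomes plus NADPH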
# Method in brief: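 With metabolic activation: human liver microsomes (0.5 mg/mL final) plus NADPH (0.5 mg/mL final) added alongside compounds to p53RE-bla cells; 16 h 37 C exposure; beta-lactamase read by LiveBLAzer fluorescence.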
# [7] = p53 small molecule agonists, cell-based qHTS assay with rat liver microsomes (AID 1963578); note: potency is the fitted concentration of half-maximal effect
# Method in brief: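 Metabolic activation by rat liver microsomes and NADPH, each 0.5 mg/mL final, added right after compounds to p53RE-bla reporter cells (4,000/well, plated 5 h earlier). 16 h at 37 C, then LiveBLAzer substrate for 2 h at room temperature in the dark; fluorescence read-out.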
# [8] = p53 small molecule agonists, cell-based qHTS assay with human liver microsomes: qHTS cell viability counter screen (AID 1963579); note: nearly all actives have a fitted effect of over 45% in size
# Method in brief: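 Metabolic activation used human liver microsomes and NADPH, both 0.5 mg/mL final, over 16 hours at 37 C on p53RE-bla cells (4,000/well). Cytotoxicity measured by CellTiter-Glo luminescence, 30 min at room temperature.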
# [9] = p53 small molecule agonists, cell-based qHTS assay with rat liver microsomes: qHTS cell viability counter screen (AID 1963580); note: nearly all actives have a fitted effect of over 45% in size
# Method in brief: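 Cytotoxicity counter screen: intracellular ATP read by CellTiter-Glo luminescence in the p53 reporter wells. HCT-116 p53RE-bla cells were treated for 16 h at 37 C alongside rat liver microsomes and NADPH, each 0.5 mg/mL final.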
# [10] = p53 small molecule agonists, cell-based qHTS assay: qHTS cell viability counter screen (AID 1963581); note: nearly all actives have a fitted effect of over 45% in size
# Method in brief: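 Viability was counter-screened in parallel with the p53 agonist reporter by measuring intracellular ATP luminescence in the same HCT-116 p53RE-bla wells after 16 h compound treatment at 37 C.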
# [11] = p53 small molecule agonists, cell-based qHTS assay (AID 1963582; active = well fitted activation curve with a large enough effect in the signal ratio in the repeat runs, not every such curve was filed as active; the % refers to the signal ratio)
# Method in brief: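 Cells carrying a p53-responsive bla reporter are treated with test compounds for 16 h at 37 C; beta-lactamase activity is then detected with LiveBLAzer B/G FRET substrate after 2 h at room temperature.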
# [12] = biological target: 5-hydroxytryptamine receptor 2A (Homo sapiens) (UniProt P28223); test: 5-hydroxytryptamine receptor 2A (HTR2A) small molecule antagonists, cell-based qHTS assay (AID 1963586); note: nearly all actives have a fitted effect of over 45% in size
# Method in brief: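 CHO cells stably expressing human HTR2A were plated for 18 h at 37 C, then loaded with calcium dye for 1 h. Compounds were preincubated 5 min at room temperature before DOI (4 nM solution) was added. Kinetic fluorescence was read for 3 min.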
# [13] = biological target: 5-hydroxytryptamine receptor 2A (Homo sapiens) (UniProt P28223); test: 5-hydroxytryptamine receptor 2A (HTR2A) small molecule agonists, cell-based qHTS assay (AID 1963587); note: nearly all actives have a fitted effect of over 30% in size
# Method in brief: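 Kinetic calcium-flux fluorescence (2 min, 1 sec intervals) after compound addition in agonist mode. HTR2A-CHO cells were cultured 18 h, then dye-loaded 1 h at 37 C.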
# [14] = biological target: Muscarinic acetylcholine receptor M1 (Homo sapiens) (UniProt P11229); test: Cholinergic receptor muscarinic 1 (CHRM1) small molecule antagonists, cell-based qHTS assay (AID 1963588); note: nearly all actives have a fitted effect of over 40% in size
# Method in brief: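 Compounds were tested at 15 concentrations in three independent runs. Dye-loaded CHRM1-CHO cells were exposed 5 min at room temperature before stimulation by acetylcholine added at 50nM. Intracellular calcium was read kinetically on FDSS for 3 min.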
# [15] = biological target: Muscarinic acetylcholine receptor M1 (Homo sapiens) (UniProt P11229); test: Cholinergic receptor muscarinic 1 (CHRM1) small molecule agonists, cell-based qHTS assay (AID 1963589); note: nearly all actives have a fitted effect of over 35% in size
# Method in brief: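 Cells were plated and incubated 18 h at 37 C/5% CO2, loaded with calcium dye for 1 h at 37 C, then treated with compounds in DMSO. Fluorescence was recorded kinetically at 1 sec intervals.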
# [16] = cAMP Responsive Elements (CRE) small molecule agonists, cell-based qHTS assay (AID 1963590)
# Method in brief: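 Cells carrying a CRE-driven beta-lactamase reporter (HEK 293T) are seeded, incubated overnight (18 h), and treated with test compounds for 3 h at 37 C; reporter activity is then detected with a FRET substrate after 2 h at room temperature.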
# [17] = cAMP Responsive Elements (CRE) small molecule antagonists, cell-based qHTS assay (AID 1963591; active = well fitted inhibition curve with a large enough effect in the signal ratio in the repeat runs, not every such curve was filed as active; the % refers to the signal ratio)
# Method in brief: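 Cells (CRE-bla HEK 293T, DMEM with 10% dialyzed FBS and 25 mM HEPES) are seeded and incubated 18 h. Compounds are added with NKH477 agonist at 0.25 uM final for 3 h, then FRET substrate for 2 h.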
# [18] = biological target: Beta-2 adrenergic receptor (Homo sapiens) (UniProt P07550); test: Adrenergic beta2 receptor (ADRB2) small molecule antagonists, cell-based qHTS assay (AID 1963592); note: series mostly up to about 92 µM; nearly all actives have a fitted effect of over 50% in size
# Method in brief: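 Assay format: CHO-ADRB2 cells, 18-20hr seeding at 37C/5% CO2, then compound plus 1nM isoproterenol agonist mix for 0.5hr RT. Homogeneous time-resolved fluorescence cAMP detection after 1hr, expressed as 665/615 nm ratio.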
# [19] = biological target: D(2) dopamine receptor (Homo sapiens) (UniProt P14416); test: Dopamine D2 receptor (DRD2) small molecule agonists, cell-based qHTS assay (AID 1963594); note: nearly all actives have a fitted effect of over 35% in size
# Method in brief: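 cAMP accumulation in DRD2-HEK293 cells measured by HTRF after 1 h detection; compounds added 10 min before NKH477 (200nM […]) forskolin-analogue stimulation, 30 min at room temperature, with Ro20-1724 present at 0.1 mM final.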
# [20] = biological target: D(2) dopamine receptor (Homo sapiens) (UniProt P14416); test: Dopamine D2 receptor (DRD2) small molecule antagonists, cell-based qHTS assay (AID 1963595; active = well fitted inhibition curve with a large enough effect in the signal ratio in the repeat runs, with a control signal flat; the % refers to the signal ratio)
# Method in brief: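 Stable D2 receptor HEK293 line, 24 h after seeding. Compound preincubated 10 min, then quinpirole (12 nM) with forskolin analogue NKH477 (200 nM), 30 min, room temperature. Detection by time-resolved FRET of cAMP.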
# Sequence of Beta-2 adrenergic receptor (Homo sapiens) (P07550 whole entry, looked up): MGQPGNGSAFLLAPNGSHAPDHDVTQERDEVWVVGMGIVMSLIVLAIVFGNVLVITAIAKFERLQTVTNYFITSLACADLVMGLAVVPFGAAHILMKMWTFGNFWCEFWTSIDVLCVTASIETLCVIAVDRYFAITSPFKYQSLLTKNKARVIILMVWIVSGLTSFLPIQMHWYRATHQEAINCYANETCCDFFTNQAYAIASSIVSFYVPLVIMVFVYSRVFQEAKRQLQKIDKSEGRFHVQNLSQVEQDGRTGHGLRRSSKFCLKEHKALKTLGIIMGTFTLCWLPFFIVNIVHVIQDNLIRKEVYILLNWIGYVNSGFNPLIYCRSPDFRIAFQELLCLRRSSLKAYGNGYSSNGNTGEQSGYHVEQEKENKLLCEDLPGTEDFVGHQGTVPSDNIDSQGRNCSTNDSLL
# Sequence of Gonadotropin-releasing hormone receptor (Homo sapiens) (P30968 whole entry, looked up): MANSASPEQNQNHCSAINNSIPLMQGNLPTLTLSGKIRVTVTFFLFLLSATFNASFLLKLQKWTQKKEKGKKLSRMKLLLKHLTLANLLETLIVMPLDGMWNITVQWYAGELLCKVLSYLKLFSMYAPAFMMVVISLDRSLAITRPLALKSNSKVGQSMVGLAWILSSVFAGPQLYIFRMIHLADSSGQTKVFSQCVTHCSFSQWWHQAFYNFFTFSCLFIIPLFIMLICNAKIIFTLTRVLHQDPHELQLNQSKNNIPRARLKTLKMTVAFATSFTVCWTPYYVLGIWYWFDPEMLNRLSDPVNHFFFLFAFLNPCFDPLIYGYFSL
# Sequence of Muscarinic acetylcholine receptor M1 (Homo sapiens) (P11229 whole entry, looked up): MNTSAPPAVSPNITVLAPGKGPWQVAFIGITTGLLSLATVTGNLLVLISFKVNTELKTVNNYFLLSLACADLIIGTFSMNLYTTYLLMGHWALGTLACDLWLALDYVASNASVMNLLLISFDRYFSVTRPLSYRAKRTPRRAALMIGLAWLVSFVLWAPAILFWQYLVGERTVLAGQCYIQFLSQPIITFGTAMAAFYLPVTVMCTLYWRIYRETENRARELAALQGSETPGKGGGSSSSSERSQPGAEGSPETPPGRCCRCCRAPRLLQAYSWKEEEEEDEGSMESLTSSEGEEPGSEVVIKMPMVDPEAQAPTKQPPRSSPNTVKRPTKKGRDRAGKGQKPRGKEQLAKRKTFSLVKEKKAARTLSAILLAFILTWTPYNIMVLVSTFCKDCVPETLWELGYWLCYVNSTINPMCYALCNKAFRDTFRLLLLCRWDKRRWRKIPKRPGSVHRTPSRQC
# Sequence of 5-hydroxytryptamine receptor 2A (Homo sapiens) (P28223 whole entry, looked up): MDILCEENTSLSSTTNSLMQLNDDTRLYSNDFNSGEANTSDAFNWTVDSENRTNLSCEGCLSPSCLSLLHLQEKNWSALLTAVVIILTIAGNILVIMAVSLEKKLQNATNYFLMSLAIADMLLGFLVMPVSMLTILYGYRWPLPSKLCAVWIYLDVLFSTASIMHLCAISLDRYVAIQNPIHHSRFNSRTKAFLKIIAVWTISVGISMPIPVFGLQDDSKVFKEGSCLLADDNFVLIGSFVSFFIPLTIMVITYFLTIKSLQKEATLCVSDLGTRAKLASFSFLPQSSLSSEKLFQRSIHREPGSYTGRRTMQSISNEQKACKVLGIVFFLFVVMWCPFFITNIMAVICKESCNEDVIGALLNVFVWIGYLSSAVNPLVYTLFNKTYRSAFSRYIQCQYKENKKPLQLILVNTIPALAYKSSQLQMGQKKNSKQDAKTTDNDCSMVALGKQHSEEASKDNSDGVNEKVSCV
# Sequence of D(2) dopamine receptor (Homo sapiens) (P14416 whole entry, looked up): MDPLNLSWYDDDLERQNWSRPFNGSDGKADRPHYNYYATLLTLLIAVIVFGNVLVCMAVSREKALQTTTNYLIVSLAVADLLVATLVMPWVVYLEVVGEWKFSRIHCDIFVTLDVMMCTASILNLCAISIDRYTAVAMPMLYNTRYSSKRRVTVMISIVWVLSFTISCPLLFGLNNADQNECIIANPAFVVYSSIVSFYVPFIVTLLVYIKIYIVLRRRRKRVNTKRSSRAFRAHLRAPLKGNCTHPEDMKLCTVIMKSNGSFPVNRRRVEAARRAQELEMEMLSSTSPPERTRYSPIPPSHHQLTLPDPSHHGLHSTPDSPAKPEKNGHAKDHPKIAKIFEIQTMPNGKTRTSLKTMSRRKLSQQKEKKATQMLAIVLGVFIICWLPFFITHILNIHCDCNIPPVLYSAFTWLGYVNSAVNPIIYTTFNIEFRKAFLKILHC
# Sequence of KiSS-1 receptor (Homo sapiens) (Q969F8 whole entry, looked up): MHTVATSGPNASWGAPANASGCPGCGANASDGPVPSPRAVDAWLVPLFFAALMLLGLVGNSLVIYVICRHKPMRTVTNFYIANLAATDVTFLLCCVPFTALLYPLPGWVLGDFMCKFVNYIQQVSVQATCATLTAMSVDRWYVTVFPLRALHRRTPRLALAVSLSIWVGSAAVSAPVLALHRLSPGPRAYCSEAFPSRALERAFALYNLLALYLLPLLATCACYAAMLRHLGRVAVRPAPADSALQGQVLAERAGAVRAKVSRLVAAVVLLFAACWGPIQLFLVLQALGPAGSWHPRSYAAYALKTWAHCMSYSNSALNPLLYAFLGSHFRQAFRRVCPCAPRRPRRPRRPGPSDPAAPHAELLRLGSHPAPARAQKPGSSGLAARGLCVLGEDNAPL
SMILES,Potency [1],Potency [2],Potency [3],Potency [4],Potency [5],Potency [6],Potency [7],Potency [8],Potency [9],Potency [10],Potency [11],Potency [12],Potency [13],Potency [14],Potency [15],Potency [16],Potency [17],Potency [18],Potency [19],Potency [20]
Nn1cnnc1,inactive,inactive,inactive,inactive,inactive,inactive,inactive,inactive,inactive,inactive,inactive,inactive,inactive,inactive,inactive,inactive,inactive,inactive,inactive,inactive
COC(=O)NC(=S)Nc1ccccc1NC(=S)NC(=O)OC,inactive,inactive,inactive,inactive,inactive,inactive,inactive,inactive,inactive,inactive,inactive,inactive,inactive,inactive,inactive,inactive,inactive,inactive,inactive,inactive
Cc1cc(Cl)ccc1OC(C)C(=O)O (stereo unspecified),inactive,inactive,inactive,inactive,inactive,inactive,inactive,inactive,inactive,inactive,inactive,inactive,inactive,inactive,inactive,inactive,inactive,inactive,inactive,inactive
COC(=O)Nc1cccc(OC(=O)Nc2cccc(C)c2)c1,inactive,13.7 µM (active) and inactive,inactive,inactive,inactive,inactive,inactive,inactive,inactive,inactive,inactive,inactive,inactive,inactive,inactive,inactive,inactive,inactive,,inactive
CN(C)N=O,inactive,inactive,inactive,inactive,inactive,inactive,inactive,inactive,inactive,inactive,inactive,inactive,inactive,inactive,inactive,inactive,inactive,inactive,inactive,inactive
Nc1ccc(Br)cc1,inactive,68.5 µM (active) and inactive,inactive,inactive,inactive,inactive,inactive,inactive,inactive,inactive,inactive,inactive,inactive,inactive,inactive,inactive,inactive,inactive,inactive,inactive
CC(=O)C(C)(C)C,inactive,inactive,inactive,inactive,inactive,inactive,inactive,inactive,inactive,inactive,inactive,inactive,inactive,inactive,inactive,inactive,inactive,inactive,inactive,inactive
N#CN=C(N)N,inactive,inactive,inactive,inactive,inactive,inactive,inactive,inactive,inactive,inactive,inactive,inactive,inactive,inactive,inactive,inactive,inactive,inactive,inactive,inactive
COC(=O)c1c(C(F)F)nc(C(F)(F)F)c(C2=NCCS2)c1CC(C)C,inactive,inactive,inactive,inactive,inactive,inactive,inactive,inactive,inactive,inactive,inactive,inactive,inactive,inactive,inactive,inactive,inactive,inactive,inactive,inactive
[CH3][Sn]([Cl])([Cl])[Cl],inactive,inactive,inactive,inactive,inactive,inactive,inactive,inactive,inactive,inactive,inactive,inactive,inactive,inactive,inactive,inactive,inactive,inactive,inactive,inactive
O=[N+]([O-])c1cccc(O)c1,inactive,inactive,inactive,inactive,inactive,inactive,inactive,inactive,inactive,inactive,inactive,inactive,inactive,inactive,inactive,inactive,inactive,inactive,inactive,
C=CCBr,inactive,inactive,inactive,inactive,inactive,inactive,inactive,inactive,inactive,inactive,inactive,inactive,inactive,inactive,inactive,inactive,inactive,inactive,inactive,inactive
CNC(=O)Oc1cccc2ccccc12,inactive,inactive,inactive,inactive,inactive,inactive,32.4 µM (active),inactive,inactive,inactive,inactive,inactive,inactive,inactive,inactive,inactive,inactive,inactive,,inactive
CCCCC(CC)COC(=O)c1c(Br)c(Br)c(Br)c(Br)c1C(=O)OCC(CC)CCCC (stereo unspecified),inactive,inactive,inactive,inactive,inactive,inactive,inactive,inactive,inactive,inactive,inactive,inactive,inactive,inactive,inactive,inactive,inactive,inactive,,inactive
O=C(O)c1cc(Cl)ccc1Cl,inactive,inactive,inactive,inactive,inactive,inactive,inactive,inactive,inactive,inactive,inactive,inactive,inactive,inactive,inactive,inactive,inactive,inactive,inactive,inactive
